# Measurements from the supplement of paper PMC12282887.
# ± gives the standard deviation of the averaged measurements.
# Experiments:
# Experiment in all cases: promoter activity interaction Z-score (Lux/OD deviation from empty-vector control); higher = stronger promoter induction by the compound
# [1] = test system: E. coli BW25113 acrABp lux reporter
# How it was run: (§1)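 E. coli BW25113 (wild type or marA, soxS or rob deletion) carrying low-copy luxCDABE promoter reporters grew in 40 µl LB Lennox in 384-well plates at 37°C. Each compound was tested at four 1:2 dilutions in biological duplicates. OD600 and luminescence were read every 30 min for 12 h. Areas were taken over 0–8 h (wild type) or 1–9 h (mutants), and wells below 10% of median growth area were removed. The score is the Z-transformed residual of growth-normalised luminescence fitted against the empty-vector control.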
# [2] = test system: E. coli BW25113 marRABp lux reporter
# How it was run: as §1
# [3] = test system: E. coli BW25113 micFp lux reporter
# How it was run: as §1
# [4] = test system: E. coli BW25113 ompFp lux reporter
# How it was run: as §1
# [5] = test system: E. coli BW25113 robp lux reporter
# How it was run: as §1
# [6] = test system: E. coli BW25113 soxSp lux reporter
# How it was run: as §1
# [7] = test system: E. coli BW25113 tolCp lux reporter
# How it was run: as §1
# [8] = 4.8 µg/ml, genetic background: wild type
# [9] = 4.8 µg/ml, genetic background: ΔmarA
# [10] = 4.8 µg/ml, genetic background: Δrob
# [11] = 4.8 µg/ml, genetic background: ΔsoxS
# [12] = 9.5 µg/ml, genetic background: wild type
# [13] = 9.5 µg/ml, genetic background: ΔmarA
# [14] = 9.5 µg/ml, genetic background: Δrob
# [15] = 9.5 µg/ml, genetic background: ΔsoxS
# [16] = 19 µg/ml, genetic background: wild type
# [17] = 19 µg/ml, genetic background: ΔmarA
# [18] = 19 µg/ml, genetic background: Δrob
# [19] = 19 µg/ml, genetic background: ΔsoxS
# [20] = 38.1 µg/ml, genetic background: wild type
# [21] = 38.1 µg/ml, genetic background: ΔmarA
# [22] = 38.1 µg/ml, genetic background: Δrob
# [23] = 38.1 µg/ml, genetic background: ΔsoxS
compound,measurement,setting,value
NC(N)=S [Thiourea],promoter activity interaction Z-score,[1]; [8],-0.187 ± 0.18
same,promoter activity interaction Z-score,[1]; [9],-0.399 ± 0.26
same,promoter activity interaction Z-score,[1]; [10],-0.36 ± 0.23
same,promoter activity interaction Z-score,[1]; [11],-0.569 ± 0.35
same,promoter activity interaction Z-score,[1]; [12],-0.18 ± 0.14
same,promoter activity interaction Z-score,[1]; [13],0.241 ± 0.33
same,promoter activity interaction Z-score,[1]; [14],0.0155 ± 0.17
same,promoter activity interaction Z-score,[1]; [15],-0.239 ± 0.4
same,promoter activity interaction Z-score,[1]; [16],-0.0387 ± 0.081
same,promoter activity interaction Z-score,[1]; [17],-0.48 ± 0.68
same,promoter activity interaction Z-score,[1]; [18],-0.186 ± 0.13
same,promoter activity interaction Z-score,[1]; [19],-0.351 ± 0.079
same,promoter activity interaction Z-score,[1]; [20],-0.113 ± 0.22
same,promoter activity interaction Z-score,[1]; [21],-0.12 ± 0.22
same,promoter activity interaction Z-score,[1]; [22],0.24 ± 0.064
same,promoter activity interaction Z-score,[1]; [23],-0.0892 ± 0.19
same,promoter activity interaction Z-score,[2]; [8],-0.23 ± 0.42
same,promoter activity interaction Z-score,[2]; [9],-0.11 ± 0.25
same,promoter activity interaction Z-score,[2]; [10],-0.246 ± 0.076
same,promoter activity interaction Z-score,[2]; [11],-0.231 ± 0.24
same,promoter activity interaction Z-score,[2]; [12],-0.161 ± 0.13
same,promoter activity interaction Z-score,[2]; [13],0.055 ± 0.11
same,promoter activity interaction Z-score,[2]; [14],-0.0456 ± 0.0082
same,promoter activity interaction Z-score,[2]; [15],-0.157 ± 0.14
same,promoter activity interaction Z-score,[2]; [16],-0.209 ± 0.12
same,promoter activity interaction Z-score,[2]; [17],-0.407 ± 0.02
same,promoter activity interaction Z-score,[2]; [18],-0.154 ± 0.11
same,promoter activity interaction Z-score,[2]; [19],-0.149 ± 0.038
same,promoter activity interaction Z-score,[2]; [20],-0.45 ± 0.34
same,promoter activity interaction Z-score,[2]; [21],-0.162 ± 0.17
same,promoter activity interaction Z-score,[2]; [22],-0.0285 ± 0.12
same,promoter activity interaction Z-score,[2]; [23],-0.0935 ± 0.032
same,promoter activity interaction Z-score,[3]; [8],-0.235 ± 0.23
same,promoter activity interaction Z-score,[3]; [9],-0.0756 ± 0.059
same,promoter activity interaction Z-score,[3]; [10],-0.0669 ± 0.076
same,promoter activity interaction Z-score,[3]; [11],-0.189 ± 0.15
same,promoter activity interaction Z-score,[3]; [12],0.261 ± 0.46
same,promoter activity interaction Z-score,[3]; [13],-0.0468 ± 0.13
same,promoter activity interaction Z-score,[3]; [14],-0.0323 ± 0.16
same,promoter activity interaction Z-score,[3]; [15],0.0238 ± 0.19
same,promoter activity interaction Z-score,[3]; [16],-0.293 ± 0.083
same,promoter activity interaction Z-score,[3]; [17],-0.144 ± 0.073
same,promoter activity interaction Z-score,[3]; [18],-0.0798 ± 0.19
same,promoter activity interaction Z-score,[3]; [19],-0.203 ± 0.18
same,promoter activity interaction Z-score,[3]; [20],-0.442 ± 0.33
same,promoter activity interaction Z-score,[3]; [21],-0.164 ± 0.059
same,promoter activity interaction Z-score,[3]; [22],-0.0862 ± 0.063
same,promoter activity interaction Z-score,[3]; [23],-0.341 ± 0.12
same,promoter activity interaction Z-score,[4]; [8],0.0411 ± 0.63
same,promoter activity interaction Z-score,[4]; [9],0.273 ± 0.023
same,promoter activity interaction Z-score,[4]; [10],0.0473 ± 0.84
same,promoter activity interaction Z-score,[4]; [11],-0.209 ± 0.4
same,promoter activity interaction Z-score,[4]; [12],0.331 ± 0.68
same,promoter activity interaction Z-score,[4]; [13],0.292 ± 0.32
same,promoter activity interaction Z-score,[4]; [14],0.271 ± 0.042
same,promoter activity interaction Z-score,[4]; [15],-0.0695 ± 0.25
same,promoter activity interaction Z-score,[4]; [16],0.307 ± 0.13
same,promoter activity interaction Z-score,[4]; [17],0.189 ± 0.15
same,promoter activity interaction Z-score,[4]; [18],-0.133 ± 0.22
same,promoter activity interaction Z-score,[4]; [19],-0.0487 ± 0.067
same,promoter activity interaction Z-score,[4]; [20],0.484 ± 0.11
same,promoter activity interaction Z-score,[4]; [21],0.567 ± 0.37
same,promoter activity interaction Z-score,[4]; [22],0.804 ± 0.41
same,promoter activity interaction Z-score,[4]; [23],0.352 ± 0.25
same,promoter activity interaction Z-score,[5]; [8],0.198 ± 0.54
same,promoter activity interaction Z-score,[5]; [9],-0.278 ± 0.4
same,promoter activity interaction Z-score,[5]; [10],-0.498 ± 0.88
same,promoter activity interaction Z-score,[5]; [11],-0.368 ± 0.72
same,promoter activity interaction Z-score,[5]; [12],0.517 ± 0.91
same,promoter activity interaction Z-score,[5]; [13],0.53 ± 0.53
same,promoter activity interaction Z-score,[5]; [14],-0.0465 ± 0.47
same,promoter activity interaction Z-score,[5]; [15],-0.206 ± 0.084
same,promoter activity interaction Z-score,[5]; [16],0.0253 ± 0.099
same,promoter activity interaction Z-score,[5]; [17],-0.564 ± 0.03
same,promoter activity interaction Z-score,[5]; [18],-0.172 ± 0.36
same,promoter activity interaction Z-score,[5]; [19],-0.633 ± 0.39
same,promoter activity interaction Z-score,[5]; [20],0.15 ± 0.3
same,promoter activity interaction Z-score,[5]; [21],-0.571 ± 0.48
same,promoter activity interaction Z-score,[5]; [22],0.0676 ± 0.18
same,promoter activity interaction Z-score,[5]; [23],-0.509 ± 0.51
same,promoter activity interaction Z-score,[6]; [8],-0.265 ± 0.12
same,promoter activity interaction Z-score,[6]; [9],-0.27 ± 0.0046
same,promoter activity interaction Z-score,[6]; [10],-0.311 ± 0.21
same,promoter activity interaction Z-score,[6]; [11],-0.36 ± 0.21
same,promoter activity interaction Z-score,[6]; [12],-0.21 ± 0.083
same,promoter activity interaction Z-score,[6]; [13],-0.161 ± 0.02
same,promoter activity interaction Z-score,[6]; [14],-0.36 ± 0.053
same,promoter activity interaction Z-score,[6]; [15],-0.318 ± 0.36
same,promoter activity interaction Z-score,[6]; [16],-0.205 ± 0.22
same,promoter activity interaction Z-score,[6]; [17],-0.41 ± 0.026
same,promoter activity interaction Z-score,[6]; [18],-0.292 ± 0.098
same,promoter activity interaction Z-score,[6]; [19],-0.397 ± 0.33
same,promoter activity interaction Z-score,[6]; [20],-0.492 ± 0.0079
same,promoter activity interaction Z-score,[6]; [21],-0.464 ± 0.087
same,promoter activity interaction Z-score,[6]; [22],-0.389 ± 0.024
same,promoter activity interaction Z-score,[6]; [23],-0.476 ± 0.5
same,promoter activity interaction Z-score,[7]; [8],-0.648 ± 0.31
same,promoter activity interaction Z-score,[7]; [9],-0.358 ± 0.66
same,promoter activity interaction Z-score,[7]; [10],0.771 ± 0.35
same,promoter activity interaction Z-score,[7]; [11],-0.943 ± 0.29
same,promoter activity interaction Z-score,[7]; [12],-0.618 ± 1.8
same,promoter activity interaction Z-score,[7]; [13],0.4 ± 0.71
same,promoter activity interaction Z-score,[7]; [14],0.609 ± 0.4
same,promoter activity interaction Z-score,[7]; [15],-0.368 ± 0.54
same,promoter activity interaction Z-score,[7]; [16],-0.0827 ± 0.073
same,promoter activity interaction Z-score,[7]; [17],-0.203 ± 0.14
same,promoter activity interaction Z-score,[7]; [18],-0.414 ± 0.69
same,promoter activity interaction Z-score,[7]; [19],0.14 ± 0.66
same,promoter activity interaction Z-score,[7]; [20],0.133 ± 0.26
same,promoter activity interaction Z-score,[7]; [21],-0.216 ± 0.12
same,promoter activity interaction Z-score,[7]; [22],0.188 ± 0.21
same,promoter activity interaction Z-score,[7]; [23],-0.969 ± 1.2
